Among all 300,000 compounds or so, about 5,200 (1.7%) were called active.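 The calls were made as follows: active = mean replicate activation of at least 50% with a set share of replicates each reaching 50%; inconclusive = only one of those two conditions met; inactive = mean below 50% and too few replicates reaching it.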 This excerpt belongs to a sample that is enriched for actives.
Assay: HSF-1 response element luciferase induction – NIH3T3-HGL cells, MG132 stress, luminescence, single point, primary screen (AID 504408);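 also: 0% = median of the neutral control wells and 100% = twice that signal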
Conditions: NIH3T3-HGL HSF-1 luciferase reporter, MG132, 8 h; at 9 µM; active compounds read high; 100% = twice DMSO control signal

SMILES | activation
O=C(c1ccc(F)cc1)N1CCC(C(=O)N2CCN(S(=O)(=O)c3ccccc3Br)CC2)CC1 | -3.27% (inactive)
CCN(Cc1ccccc1)S(=O)(=O)c1cc2c3c(c1)CCN3C(=O)CC2 | 23.7% (inactive)
Cc1cc(NC(=O)CSc2nc3cc(Cl)ccc3c(=O)n2Cc2ccco2)no1 | 1.94% (inactive)
CC1(c2nnc(Cc3ccccc3)o2)CC(c2ccccc2F)=NO1 (centres undefined) | 4.53% (inactive)
Cc1cc([N+](=O)[O-])ccc1NC(=O)C1CCCO1 (centres undefined) | 0.502% (inactive)
CC(C)CCNC(=O)c1ccc2c(Cl)c3c(nc2c1)CCC3 | -56.3% (inactive)
Cc1nn(C)c(C(=O)NNC(=S)NC2CCCCC2)c1Cl | 22.3% (inactive)
CC(C)(C)S(=O)(=O)c1ccccc1-c1noc(-c2ccccc2)c1C(N)=O | -2.64% (inactive)
CC(C)n1c(COc2ccccc2)nc2ccccc21 | 12.3% (inactive)
CCOC(=O)N1CCN(C(=O)CNC(=O)Cc2ccc(Cl)cc2)CC1 | 9.04% (inactive)
CCc1noc(C)c1C(=O)Oc1ccc(N(C)S(=O)(=O)c2ccc(C)c(C)c2)cc1 | -16.6% (inactive)
COc1cccc(COC(=O)C2CCN(S(=O)(=O)c3cccs3)CC2)c1OC | 1.63% (inactive)
COc1ccc(-c2csc3ncnc(N4CCN(S(=O)(=O)c5cccc(F)c5)CC4)c23)cc1 | 2.84% (inactive)
COc1ccc(-c2cc(C(=O)NCCCn3ccnc3)no2)cc1 | -2.3% (inactive)
CCn1c2ccccc2c2cc(NC(=O)COC(=O)c3ccccc3Br)ccc21 | 15.8% (inactive)
Cc1nn(-c2ccccc2)c(Cl)c1/C=C/C(=O)c1ccc(O)cc1 | 76.9% (active)
COc1ccc(C(=O)Nc2c(Cl)cc(Cl)cc2C(=O)N2CCC(C)CC2)cc1 | 18% (inactive)
COc1cccc(NC(=O)CSc2nccn(-c3ccc4c(c3)OCCO4)c2=O)c1 | 8.35% (inactive)
[O-][n+]1ccc(OCc2ccccc2)cc1 | -6.48% (inactive)
Nc1ccc(C(=O)N2CCN(S(=O)(=O)c3ccc(Cl)cc3)CC2)cc1[N+](=O)[O-] | 17.9% (inactive)
OCc1ccc(-c2ccccc2)c(-c2ccccc2)c1 | -0.0415% (inactive)
CS(=O)(=O)c1ccc(Cl)c(NC(=O)COC(=O)c2ncc(Cl)c(Cl)c2Cl)c1 | 2.63% (inactive)

SMILES | activation
O=C(COC(=O)/C=C/c1nc2ccccc2s1)Nc1ccccc1Oc1ccccc1 | 54.4% (active)
O=[N+]([O-])c1cc(Br)c(O)c(/C=N/Nc2nc3ccccc3s2)c1 | 57.3% (active)
CC(C)Oc1ccc(S(=O)(=O)N2CCOCC2)cc1NC(=O)C1CSC2(C)CCC(=O)N12 (centres undefined) | 0.413% (inactive)
O=C(NCc1ccccn1)Nc1ccc(Cl)cc1 | -2.45% (inactive)
Cc1ccc2c(=O)cc(C(=O)NCCc3ccc(S(N)(=O)=O)cc3)oc2c1C | 62.8% (active)
Cc1cc(O)c(Sc2ccccc2)c(=O)o1 | -2.42% (inactive)
O=S(=O)(Nc1ccc(-c2ccc(N3CCOCC3)nn2)cc1)c1cc(Cl)ccc1Cl | 12.9% (inactive)
COc1ccc(OCCCON2C(=O)c3ccccc3C2=O)cc1 | 3.41% (inactive)
CCCc1cc(=O)[nH]c2nnc(SCC(=O)Nc3nnc(SCC)s3)n12 | -4.43% (inactive)
Cc1cc(N/C=C\C(=O)c2ccc(Cl)c(Cl)c2)no1 | 54.6% (active)
N#C/C(=C(\O)CCl)c1nnc2n1CCCCC2 | -4.83% (inactive)
CC1CCN(C2=NC(=O)/C(=C/c3ccc(O)cc3)S2)CC1 | 8.53% (inactive)
CC(=O)c1nn(-c2ccc(C)cc2)cc1C(=O)c1cccc(Br)c1 | -31.9% (inactive)
COc1ccc(-c2csc3nc(-c4ccccc4F)oc(=O)c23)cc1OC | 164% (active)
O=C(Nc1ccc(NC(=O)c2ccco2)c(Cl)c1)c1cccc([N+](=O)[O-])c1 | 0.794% (inactive)
O=C(NCc1ccncc1)c1ccc(NS(=O)(=O)c2cccc([N+](=O)[O-])c2)cc1 | 5.25% (inactive)
C=CCN1C(=O)C(Cc2ccc(OCC)cc2)SC1=Nc1ccc(C(=O)O)cc1 (centres undefined) | 58.5% (active)
O=C1CN(C(=O)COc2c(Cl)cccc2Cl)c2ccccc2N1 | -79.7% (inactive)
CC(Oc1ccc(F)cc1)C(=O)Nc1cc(S(=O)(=O)N2CCOCC2)ccc1N1CCN(C)CC1 (centres undefined) | -1.39% (inactive)
COc1ccc(C(=O)CCC(=O)Nc2cccnc2)c(OC)c1 | 11.9% (inactive)
CCOC(=O)N1CCN(C(=O)CSc2nc(=O)n3cccc(C)c3n2)CC1 | -0.428% (inactive)
COc1ccc2oc(=O)c(C(=O)N3CCCC3)cc2c1 | 6.28% (inactive)

SMILES | activation
O=C(COC(=O)c1ccc([N+](=O)[O-])cc1Cl)NC(=O)c1ccccc1 | -8.14% (inactive)
O=C(Nc1nc(-c2ccco2)c(-c2ccco2)s1)c1ccco1 | 70.1% (active)
CN(Cc1c(F)cccc1Cl)C(=O)CNC(=O)c1ccc2c(c1)OCO2 | -4.62% (inactive)
COc1ccc(-c2csc(NC3OC(=O)c4ccccc43)n2)cc1 (centres undefined) | 20.2% (inactive)
Clc1ccc(-c2csc(-c3ccncc3)n2)cc1 | 58% (active)
Cc1cc(NC(=O)c2ccccc2C)no1 | 26.1% (inactive)
Cc1ccc(NS(=O)(=O)c2ccc(C(=O)NCCCN3CCOCC3)cc2)cc1 | -3.65% (inactive)
CCOc1ccc(N/C=C/C(=O)c2ccccc2)cc1 | 23.5% (inactive)
Cc1cc(C)cc(N(CC(=O)NCCSCc2ccco2)S(C)(=O)=O)c1 | 9.37% (inactive)
Cc1ccc(O)c(NC(=S)NC(=O)COc2ccc(Br)cc2)c1 | 12.4% (inactive)
O=C(COC(=O)c1ncc(Cl)c(Cl)c1Cl)NNC(=O)c1ccccc1 | 3.3% (inactive)
CS(=O)(=O)N(Cc1ccc(Cl)cc1)c1ccc(C(=O)NCCSCc2ccco2)cc1 | 71.5% (active)
COc1cccc(CC(=O)Nc2nc(-c3ccc(OC)c(OC)c3)cs2)c1 | 3.91% (inactive)
Nc1c(-c2ccccc2)nnn1Cc1ccccc1 | 17.5% (inactive)
COc1ccc(C(=O)n2nc(-c3ccc(Cl)cc3)nc2N)cc1OC | 71.9% (active)
O=C(Cc1cc(=O)[nH][nH]1)N/N=C/c1ccccc1[N+](=O)[O-] | -2.04% (inactive)
Cc1ccc2nc(NC(=O)C3CSC4(C)CCC(=O)N34)sc2c1 (centres undefined) | 10.5% (inactive)
CCCCn1c(N)c(N(CC(C)C)C(=O)CSc2ccc([N+](=O)[O-])cc2)c(=O)[nH]c1=O | -6.98% (inactive)
CCN(C(=O)CSc1nnnn1-c1ccccc1OC)C1CCS(=O)(=O)C1 (centres undefined) | 26% (inactive)
O=C(CCN1C(=O)c2ccccc2C1=O)C1=NN[C@@H]2C(=O)N(c3ccc(F)cc3)C(=O)[C@H]12 | 67.2% (active)

— PubChem BioAssay AID504408 (Broad Institute, 2011)
